This is an account of results in PubChem BioAssay (NCI).

This is part of a sample that, as a whole, favours compounds with a hit. Of some 79,000 tested, about 15% had one in any assay. A number with no mark means an inactive call. Activity calls are given as the source filed them. Cut-off read from the data, not from the text of the source: active = growth inhibition above about 70%; inactive = the rest.

Assay [1] is described as follows: NCI Yeast Anticancer Drug Screen. Data for the rad50 strain (AID 155).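 Note: 0% = growth of vehicle-only cultures of the same strain.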 The following applies: S. cerevisiae rad50 strain growth inhibition, stronger effect = higher value; at 50.0 µM unless noted. The essentials: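 A DNA repair-deficient yeast mutant serves as the test organism; compound-induced growth inhibition is calculated against vehicle-treated cells.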
Assay [2] can be described thus: NCI Yeast Anticancer Drug Screen. Data for the mec2-1 strain (AID 157). Conditions: S. cerevisiae mec2-1 strain, stronger effect = higher value; at 50.0 µM unless noted. The essentials:
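Cells of the genetically defined mec2-1 yeast strain are incubated with test compound. Inhibition of growth is calculated against vehicle-treated controls.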

Assay [3] can be described thus: NCI Yeast Anticancer Drug Screen. Data for the sgs1 mgt1 strain (AID 161).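 Note: 0% = growth of cultures given vehicle only.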 Conditions: S. cerevisiae sgs1 mgt1 strain, stronger effect = higher value; at 50.0 µM unless noted. In short, it runs like this: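 Mutant yeast exposed to compound; growth scored against vehicle-only wells.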
Assay [4] in a line: NCI Yeast Anticancer Drug Screen. Data for the cln2 rad14 strain (AID 165).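 Note: 0% = growth equal to vehicle treated cultures.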 Conditions: S. cerevisiae cln2 rad14 strain, stronger effect = higher value; at 50.0 µM unless noted. The essentials: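 The screen exposed genetically defined yeast (cln2 rad14) to test compounds and scored growth inhibition relative to vehicle-treated controls.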
A short description of assay [5]: NCI Yeast Anticancer Drug Screen. Data for the bub3 strain (AID 167). The following applies: S. cerevisiae bub3 mutant strain, stronger effect = higher value; at 50.0 µM unless noted. In short, it runs like this:
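Inhibition values come from growth of compound-treated mutant yeast normalised to vehicle-treated controls.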

Assay [6] can be described thus: NCI Yeast Anticancer Drug Screen. Data for the mlh1 rad18 strain (AID 175). The following applies: S. cerevisiae mlh1 rad18 strain growth inhibition, stronger effect = higher value; at 50.0 µM unless noted. In short, it runs like this: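 Compound-treated yeast growth, normalised to vehicle controls. Strain bears defined DNA repair mutations.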

In the case of `CCCCN(CCCC)C(=N)c1ccccc1C`, the growth inhibition in assay [1] is 4.8%; in assay [2], -13.9%; in assay [3], 10.9%; in assay [4], -23.6%; in assay [5], 1.55%; in assay [6], -3.35%.
As to `CC(NC(=O)CNC(=O)OCc1ccccc1)C(=O)O` (stereo not given), the growth inhibition is 3.55% in assay [1]; 9.35% in assay [2]; 11.6% in assay [3]; -0.35% in assay [4]; 8.1% in assay [5]; -10.1% in assay [6].
Consider `O=C(CCl)Oc1ccc2ccccc2c1`, for which the growth inhibition in assay [1] was 27.1%; in assay [2] it was -2.05%; in assay [3], -8.05%; in assay [4], 8.25%; in assay [5], 13.1%; in assay [6] it was 31.4%.
As for `CC(=O)Oc1ccc2c(c1)[nH]c1c3ccc(OC(C)=O)cc3oc(=O)c21`, the growth inhibition in assay [1] is -21.4%; in assay [2], -26.9%; in assay [3], -8.05%; in assay [4], 5.8%; in assay [5] it was -2.85%; in assay [6], -13.7%.
Take `O=c1[nH]nc(Cc2ccccc2)n1C1CCCC1`: the growth inhibition in assay [1] is -1.55%; in assay [2], -5.3%; in assay [3], -12.6%; in assay [4] it was -17.8%; in assay [5] it was -9.6%; in assay [6], -1.05%.
For the compound `COc1ccc(NC(=O)CC(=O)N2N=C(N3c4ccccc4Sc4ccccc43)CC2c2ccccc2)cc1` (stereo not given), the growth inhibition in assay [1] was 8.65%; in assay [2] it was -4.1%; in assay [3] it was 0.8%; in assay [4], 14.2%; in assay [5], 4.8%; in assay [6] it was -3.6%.
`O=C(NCC1CC1)c1cccs1`: the growth inhibition in assay [1] was -41.4%; in assay [2] it was -50.9%; in assay [3] it was -18.9%; in assay [4], -23.6%; in assay [5], -21.6%; in assay [6], -50.4%.
For the compound `C=CCC(Cc1ccccc1)C(N)=O` (stereo not given), the growth inhibition is -21.1% in assay [1]; -51.7% in assay [2]; -14.5% in assay [3]; 10.6% in assay [4]; -22.2% in assay [5]; 14.4% in assay [6].
As for `CCOc1ccc(N=Cc2ccc3cc(C)ccc3n2)cc1`, the growth inhibition was -9.95% in assay [1]; -9.65% in assay [2]; -2.4% in assay [3]; 12.2% in assay [4]; -1.8% in assay [5]; -19.9% in assay [6].
In the case of `NC(N)=NC(N)=Nc1ccc(S(=O)(=O)O)cc1`, the growth inhibition is -4.7% in assay [1]; -26.9% in assay [2]; -47% in assay [3]; -22.7% in assay [4]; -29.6% in assay [5]; -11.8% in assay [6].
Regarding `CCC[N+](C)(C)CCC#N`, the growth inhibition in assay [1] is -4.55%; in assay [2] it was 10.9%; in assay [3], 4.2%; in assay [4] it was -14%; in assay [5], 17.1%; in assay [6], 5.25%.
In the case of `ClB1NB(Cl)NB(Cl)N1`, the growth inhibition in assay [1] was -9.45%; in assay [2], -33.8%; in assay [3], -9.95%; in assay [4], -7%; in assay [5], -11.9%; in assay [6], 3.55%.
On to `CNS(=O)(=O)c1ccc(C)c(C)c1`, for which the growth inhibition in assay [1] was -0.5%; in assay [2], -13.9%; in assay [3] it was 4.4%; in assay [4], -10.7%; in assay [5], 23.1%; in assay [6], 12.7%.
Consider `CC(C)CC(C)COC(=O)c1c(Cl)c(Cl)c(Cl)c(Cl)c1C(=O)O` (stereo not given), for which the growth inhibition was 66.6% in assay [1]; 62.6% in assay [2]; 77.9% (active) in assay [3]; 63.4% in assay [4]; 72.8% (active) in assay [5]; 77.3% (active) in assay [6].
Consider `NC(=O)C(O)c1c[nH]c2ccccc12` (stereo not given), for which the growth inhibition was 3.7% in assay [1]; 1.75% in assay [2]; -1.45% in assay [3]; 6.4% in assay [4]; -15% in assay [5]; 8.2% in assay [6].
Turning to `O=CNNc1nn2cnnc2c2ccccc12`, the growth inhibition was -1% in assay [1]; 9.95% in assay [2]; -6.55% in assay [3]; 11.9% in assay [4]; -16.6% in assay [5]; 9.6% in assay [6].
Take `CNc1c(F)c(C#N)c(F)c(F)c1C#N`: the growth inhibition in assay [1] is 9.35%; in assay [2], -6.95%; in assay [3] it was -16.6%; in assay [4], -8.95%; in assay [5], 0.55%; in assay [6], 1.75%.
Consider `COc1nc(NC2OC(COC(C)=O)C(OC(C)=O)C(OC(C)=O)C2OC(C)=O)c(N=CC=Nc2c(NC3OC(COC(C)=O)C(OC(C)=O)C(OC(C)=O)C3OC(C)=O)nc(OC)[nH]c2=O)c(=O)[nH]1` (stereo not given), for which the growth inhibition in assay [1] was -11.3%; in assay [2] it was -8.45%; in assay [3] it was -2.65%; in assay [4] it was -16.8%; in assay [5], -5.6%; in assay [6] it was -11.5%.
Regarding `CCCCCCCCCC(=O)Oc1cccc2c1CC(C[Se]c1ccccc1)C(=O)O2` (stereo not given), the growth inhibition was 2.1% in assay [1]; -0.3% in assay [2]; -0.85% in assay [3]; -3.05% in assay [4]; -2.05% in assay [5]; 5.7% in assay [6].
Regarding `CCCCN(CCCC)CC(=O)NC(=O)c1ccccc1`, the growth inhibition in assay [1] was -9.55%; in assay [2], -5.55%; in assay [3], 3.35%; in assay [4] it was -38.5%; in assay [5], 10.8%; in assay [6], -14.3%.
